Many of the other results were omitted from the sample, so hits are more common in it than they were.
RBX1-CUL1 inh – inhibitors of human ROC1-CUL1 ubiquitin ligase activity | inhibition, % at 10 µM | P62877+Q13616 | in vitro K48 di-Ub FRET, acceptor:donor ratio, 45 min | AID 1347404 | actives 0.6% (n = 140,000); in the data active means inhibition above about 25%
Target sequence (P62877 whole entry, looked up): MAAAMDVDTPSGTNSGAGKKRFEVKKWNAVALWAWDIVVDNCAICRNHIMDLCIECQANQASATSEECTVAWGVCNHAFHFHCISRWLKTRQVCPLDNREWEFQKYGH
Target sequence (Q13616 whole entry, looked up): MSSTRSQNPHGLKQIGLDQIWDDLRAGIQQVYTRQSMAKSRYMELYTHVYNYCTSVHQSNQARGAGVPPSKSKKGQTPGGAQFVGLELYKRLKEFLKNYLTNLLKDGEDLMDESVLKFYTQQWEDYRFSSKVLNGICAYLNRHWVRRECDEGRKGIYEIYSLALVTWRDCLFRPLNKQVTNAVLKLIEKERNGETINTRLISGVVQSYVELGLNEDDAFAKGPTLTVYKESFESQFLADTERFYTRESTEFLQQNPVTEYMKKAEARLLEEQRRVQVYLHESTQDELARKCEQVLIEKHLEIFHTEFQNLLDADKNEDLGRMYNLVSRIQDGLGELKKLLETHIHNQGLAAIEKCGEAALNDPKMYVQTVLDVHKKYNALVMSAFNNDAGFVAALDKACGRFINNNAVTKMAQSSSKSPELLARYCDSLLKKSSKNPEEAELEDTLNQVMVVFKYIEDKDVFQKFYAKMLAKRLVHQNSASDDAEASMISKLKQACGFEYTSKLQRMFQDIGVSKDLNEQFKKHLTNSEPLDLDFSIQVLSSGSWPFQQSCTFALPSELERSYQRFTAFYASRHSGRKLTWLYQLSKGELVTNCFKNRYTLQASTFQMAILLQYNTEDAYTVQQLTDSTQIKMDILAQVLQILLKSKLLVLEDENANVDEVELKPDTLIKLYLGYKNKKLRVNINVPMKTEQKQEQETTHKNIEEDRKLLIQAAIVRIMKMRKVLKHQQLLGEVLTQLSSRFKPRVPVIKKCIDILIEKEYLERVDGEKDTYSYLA
Of the large screens only hits and unclear results are named; the others gave an inactive call.

CC(C)CC1=NN2C(=N)/C(=C/c3ccc(F)cc3)C(=O)N=C2S1	none
COc1ccc(-c2csc(NC(=O)c3cc4cccc(OC)c4oc3=O)c2C#N)cc1OC	none
Clc1ccccc1-c1nnc2sc(/C=C/c3ccco3)nn12	RBX1-CUL1 inh 96
C=CCn1c(SCC(=O)Nc2nc(C)c(C(=O)OCC)s2)nc2sc(C)c(C)c2c1=O	none
CCc1ccccc1C1C(=O)c2ccccc2C1=O	none
COc1ccc(C(=O)C(F)(F)F)c(OC)c1	none
CN1C(=O)N(C)C2(O)c3ccccc3C(=O)C12O (stereo unspecified)	none
O=C(Nc1cccc(-c2cn3ccsc3n2)c1)c1ccc(I)cc1	none
Cc1sc2nc(-c3ccccc3)[nH]c(=O)c2c1C	none
COc1cc(/C=C2/C(=O)N(c3ccc(Cl)c(Cl)c3)N=C2C)ccc1OCc1ccccc1	none
O=C1CCCC2=C1C1(OC3C=CC=CN23)C(=O)c2ccccc2C1=O (stereo unspecified)	none
Cc1ccccc1NC1=NC(C)(C)Cc2ccccc21	none
COC(=O)c1cc(Br)ccc1Cl	none
C=CCN1C(=O)S/C(=C\c2ccc(-c3ccc(Br)cc3)o2)C1=O	none
CCn1c(Cc2ccccc2)nnc1SCc1ccc2ccccc2c1	none
C/C=C/CN1N=C(C)Cn2c1nc1c2c(=O)n(CC(C)C)c(=O)n1C	none
COc1cc(C2C3=C(CC(C)(C)CC3=O)OC(=N)C2C#N)ccc1OCc1ccccc1 (stereo unspecified)	none
CCc1n[nH]c2c1CN(Cc1ccccc1OCCn1ccnc1)CC2	none
CC(=O)Nc1ccc(C(=O)N2CCc3[nH]nc(-c4c(C)noc4C)c3C2)cn1	none
CCOC(=O)Cc1cc(-c2ccc(Br)cc2)nc2ccc3ccccc3c12	none
Cc1c(Cl)cccc1NC(=O)N1CCC(Cn2cc(C(C)O)nn2)CC1 (stereo unspecified)	none
Nc1c(C(=O)Nc2ccccc2C(=O)O)sc2nc3c(cc12)CCCCC3	RBX1-CUL1 inh 35
CS(=O)(=O)c1ccc([N+](=O)[O-])cn1	RBX1-CUL1 inh 63
C=CCOc1cccc(C2C(C(=O)c3ccc(OCC)cc3)C(=O)C(=O)N2Cc2ccccc2)c1 (stereo unspecified)	none
CC(C)(CO)NCc1ccc(Cl)cc1Cl	none
Cc1ccc(NC(=O)/C=C/c2ccc(Cl)cc2)c(Br)c1	none
Cc1ccccc1NC(=O)CN1C(=O)S/C(=C\c2ccc(-c3cc(C(=O)O)ccc3Cl)o2)C1=O	RBX1-CUL1 inh 28
Cc1ccc(C(=O)c2coc3c2C(=O)C(=O)C(Br)=C3)cc1	RBX1-CUL1 inh 95.7
O=C1C2C3C=CC(C4C=CC43)C2C(=O)N1c1ccccc1 (stereo unspecified)	none
COc1cc(/C=C2\SC(=S)N(Cc3ccccc3)C2=O)ccc1OCC(=O)O	none
c1ccc2c(c1)ccc1nsnc12	none
COc1cccc(-c2ccc(NC(=O)C3CCCN(C(=O)c4ccncc4)C3)cc2)c1 (stereo unspecified)	none
COc1cc(/C=C2/SC(=S)N(c3cccc(C(F)(F)F)c3)C2=O)ccc1OC(=O)c1ccc(C)cc1	none
COC(=O)C1C(=N)OC2=C(C(=O)CCC2)C1c1cccnc1 (stereo unspecified)	none
O=C1NN(c2ccc(F)c(Cl)c2)C(=O)/C1=C/c1ccc(-c2ccc(Cl)cc2)o1	none
CC1=NN(c2ccc(F)cc2)C(=O)C1C=Nc1cccc2ccccc12 (stereo unspecified)	none
CCOc1ccc2ccccc2c1CC1=NC(=S)N(C)C1=O	none
O=C1CC2Sc3ccccc3N=C2N1CCO (stereo unspecified)	none
O=C(CN1CCOCC1)N/N=C\c1cc(Br)ccc1OCc1ccccc1	none
O=C(O)CN1C(=O)/C(=C\c2cc(Cl)cc(Br)c2O)SC1=S	RBX1-CUL1 inh 81
CCc1ccc(N2NC(=O)/C(=C/c3ccc(-c4ccc(S(=O)(=O)Nc5nccs5)cc4)o3)C2=O)cc1	RBX1-CUL1 inh 93.3
Cc1c(C(=O)O)cccc1-c1ccc(/C=C2/SC(=O)N(Cc3cc4c(cc3Cl)OCO4)C2=O)o1	none
O=C(COc1ccccc1-c1ccnn1-c1ccccc1)N/N=C/c1coc2ccc(Cl)cc2c1=O	RBX1-CUL1 inh 60
CCCn1c(C)c(CC(=O)NCc2cc(C)[nH]n2)c2c1CC(C)(C)CC2=O	none
O=C(Oc1cc(=O)n(-c2ccccc2)c2c1CCCC2)c1ccccc1	none
CCOC(=O)c1c(Cl)cc(C)nc1Cl	none
CCOc1ccc(NC(=S)NCCO)cc1	none
Cc1ccccc1C1c2ccc3ccccc3c2OC(=N)C1C#N (stereo unspecified)	none
CCC(C)NC(=O)c1ccccc1NC(=O)c1ccncc1 (stereo unspecified)	none
Cc1nc2c(c(=O)[nH]1)C(c1ccc(Br)cc1)c1cc(Cl)c3ccccc3c1O2 (stereo unspecified)	none
N#CC1=C(C(F)(F)F)CC(c2ccco2)=NC1=S	RBX1-CUL1 inh 91
O=C(/C=C\c1ccco1)Nc1cccc(C(=O)Nc2cccc(O)c2)c1	none
CCOc1ccc(NS(=O)(=O)c2ccc3c(c2)C(=O)C(C(=O)NC2CCCC2)C=N3)cc1 (stereo unspecified)	none
COc1ccc(-c2csc(N3CCNCC3)n2)cc1OC	none
O=C1/C(=C\c2ccccc2)SC(=S)N1c1cccc(Cl)c1	none
COC12C=CC(CC1)C1=C2C(=O)c2c(OC(=O)c3ccccc3)ccc(OC(=O)c3ccccc3)c2C1=O (stereo unspecified)	RBX1-CUL1 inh 70.8
